Data: the supplement of paper PMC9694430

Experiments:
Assay in all cases: thermal shift delta Tm vs DMSO control; higher = stronger stabilization (binding)
Settings in all cases: 12.5 µM; protein concentration 2 µM
[1] = test system: LOC_OS01G57100-cb003
Method in brief: (§1)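 Thermal shift values come from differential scanning fluorimetry on purified rice kinase domains made in E. coli, with melting temperatures obtained from Boltzmann fits. Samples of 19.5 μl held 2 μM kinase, 100 mM potassium phosphate pH 7.5, 150 mM NaCl, 10% glycerol, 5 × SYPRO Orange and compound in DMSO, and were heated from 25°C to 95°C at 0.05°C/s. Each shift is a triplicate mean relative to the DMSO-only protein sample.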

[2] = test system: LOC_OS01G60330-cb001
Method in brief: as §1

[3] = test system: LOC_OS01G60700-cb002
Method in brief: as §1

[4] = test system: LOC_OS01G63280-cb003
Method in brief: as §1

[5] = test system: LOC_OS01G67340-cb003
Method in brief: as §1

[6] = test system: LOC_OS01G70970-cb002
Method in brief: as §1

[7] = test system: LOC_OS02G07810-cb001
Method in brief: as §1

[8] = test system: LOC_OS02G08530-cb003
Method in brief: as §1

[9] = test system: LOC_OS02G14120-cb001
Method in brief: as §1

[10] = test system: LOC_OS02G17970-cb001
Method in brief: as §1

[11] = test system: LOC_OS02G45750-cb003
Method in brief: as §1

[12] = test system: LOC_OS02G54510-cb004
Method in brief: as §1

[13] = test system: LOC_OS03G04050-cb001
Method in brief: as §1

[14] = test system: LOC_OS03G12390-cb001
Method in brief: as §1

[15] = test system: LOC_OS03G27990-cb004
Method in brief: as §1

[16] = test system: LOC_OS03G50450-cb001
Method in brief: as §1

[17] = test system: LOC_OS03G50810-cb003
Method in brief: as §1

[18] = test system: LOC_OS04G35114-cb001
Method in brief: as §1

[19] = test system: T1, LOC_OS04G38480-cb003
T1 sequence (whole entry): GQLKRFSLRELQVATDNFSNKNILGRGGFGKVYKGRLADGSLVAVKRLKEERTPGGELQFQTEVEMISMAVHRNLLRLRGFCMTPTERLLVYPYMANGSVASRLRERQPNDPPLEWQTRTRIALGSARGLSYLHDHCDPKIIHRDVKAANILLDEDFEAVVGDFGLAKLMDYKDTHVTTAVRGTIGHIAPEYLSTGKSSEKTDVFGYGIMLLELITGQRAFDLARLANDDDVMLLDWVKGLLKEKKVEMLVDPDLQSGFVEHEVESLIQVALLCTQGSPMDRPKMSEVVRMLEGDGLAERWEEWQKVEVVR
Method in brief: as §1

[20] = test system: T2, LOC_OS04G41100-cb001
T2 sequence (whole entry): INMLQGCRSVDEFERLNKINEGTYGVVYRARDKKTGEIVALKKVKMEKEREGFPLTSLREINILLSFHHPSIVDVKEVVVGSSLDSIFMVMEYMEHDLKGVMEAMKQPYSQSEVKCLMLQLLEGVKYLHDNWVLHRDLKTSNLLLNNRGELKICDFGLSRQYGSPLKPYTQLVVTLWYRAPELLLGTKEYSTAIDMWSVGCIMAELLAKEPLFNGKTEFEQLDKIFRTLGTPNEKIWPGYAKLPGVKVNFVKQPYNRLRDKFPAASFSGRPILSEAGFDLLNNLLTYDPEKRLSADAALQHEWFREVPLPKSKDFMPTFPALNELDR
Method in brief: as §1
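Further: purified Escherichia coli-expressed rice kinase domain construct.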

Row | SMILES | thermal shift delta Tm [1] [°C] | thermal shift delta Tm [2] [°C] | thermal shift delta Tm [3] [°C] | thermal shift delta Tm [4] [°C] | thermal shift delta Tm [5] [°C] | thermal shift delta Tm [6] [°C] | thermal shift delta Tm [7] [°C] | thermal shift delta Tm [8] [°C] | thermal shift delta Tm [9] [°C] | thermal shift delta Tm [10] [°C] | thermal shift delta Tm [11] [°C] | thermal shift delta Tm [12] [°C] | thermal shift delta Tm [13] [°C] | thermal shift delta Tm [14] [°C] | thermal shift delta Tm [15] [°C] | thermal shift delta Tm [16] [°C] | thermal shift delta Tm [17] [°C] | thermal shift delta Tm [18] [°C] | thermal shift delta Tm [19] [°C] | thermal shift delta Tm [20] [°C]
1 | C=CC(=O)N1CCN(CCCn2c(=O)c(-c3c(Cl)c(OC)cc(OC)c3Cl)cc3cnc(NC)nc32)CC1 | 1.48 | -0.24 | 0.2 | -0.06 | 0.02 | 0.17 | -0.82 | 0.53 | 0.67 | -0.31 | 1.93 | 0.21 | 0.58 | -0.09 | 0.48 | 0.92 | 0.26 | -0.04 | 0.5 | 0.38
2 | COc1ccc(S(=O)(=O)N(C(C)=O)c2ccccc2/C=C/c2cc[n+]([O-])cc2)cc1 | 1.85 | 0.75 | 0.63 | 0.55 | -0.3 | 0.2 | 1.33 | 0.62 | 2.16 | 1.01 | -0.35 | -0.24 | 0.19 | 0.13 | -0.03 | 0.17 | 0.09 | 0.01 | 0.55 | 0.61
3 | C[S+]([O-])c1ccc(-c2nc(-c3ccc(F)cc3)c(-c3ccncc3)[nH]2)cc1 (stereo not given) | 1.65 | 1.11 | 1.91 | 1.11 | -0.03 | 0.63 | 1.46 | 1.44 | 1.3 | 0.84 | 1.21 | 0.81 | 1.08 | 0.78 | 0.58 | 0.08 | 0.32 | 1.35 | 1.26 | 1.23
4 | CNC(=O)c1ccccc1Nc1cc(Nc2ccc(N3CCOCC3)cc2OC)ncc1C(F)(F)F | 2.14 | 0.41 | 1.89 | 0.52 | 3.13 | 10.3 | 0.91 | 3.96 | 9.46 | 2.18 | 5.48 | 0.23 | 0.62 | 7.78 | 3.73 | 0.25 | 1.97 | 6.3 | 3.08 | 0.19
5 | COc1c(C)c(C(=O)c2ccc(N)c(C(=O)O)c2)n2ccccc12 | 1.57 | 0.95 | 1.12 | -0.1 | -0.08 | 0.36 | 0.92 | 0.95 | -0.55 | 1.28 | 0.38 | 0.3 | 0.46 | -0.07 | 0.21 | 0.58 | 0.22 | 0.79 | 0.31 | 0.29
6 | CC(C)(C)c1nc(-c2cccc(NS(=O)(=O)c3c(F)cccc3F)c2F)c(-c2ccnc(N)n2)s1 | 2.01 | 7.29 | 1.89 | 19.8 | 1.21 | 3.43 | 1.44 | 1.92 | 3.94 | 1.55 | 2.7 | 2.41 | 0.43 | 0.52 | 0.49 | 1.42 | 1.63 | 2.09 | 2.46 | 2.47
